Drawing on PubChem BioAssay AID540259 (Broad Institute, 2011), this text covers outcome for 36 molecules.

Results with a measured potency or affinity are listed apart. Active and inactive are the calls of the source.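 The calls were made as follows: active = cell killing, meaning signal decrease, with fitted half-maximal dose at or below ten times the top valid tested dose; inconclusive = poor fit, or flat curve with 30 to 70% signal loss; inactive = the rest.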

A short description of the assay: ATP-based viability loss in HeLa cells – cell-based, CellTiter-Glo luminescence, cherry-pick samples, cytotoxicity control for MITF activator project, dose response (AID 540259). To be noted: 24 h; series mostly up to 35 µM. Background: Cellular ATP, detected with luciferase, serves as a proxy for viable cell number.
For `O=C(c1cc(COc2ccc(F)cc2Cl)on1)N1CCCCCC1`, the outcome was inactive.
The value for `CCCc1ccc(C(=O)NNc2ccccc2F)cc1` was “inactive”.
Take `COCc1ccc(-c2c(-c3ccc(OC)cc3)oc(=O)c3cc(OC)c(OC)cc23)cc1`: the result was inactive.
The value for `O=C(N/N=C/c1ccc(Cl)cc1Cl)c1cccc(F)c1` was “inactive”.
The value for `CC1CCc2nc(NC(=O)Cc3cccs3)sc2C1` (stereo unspecified) was “inactive”; that for `CC1CCC(NC(=O)c2cc3c(s2)CCCC3)CC1` (stereo unspecified) was “inactive”; that for `O=C(Cc1ccccc1F)Nc1ccc(SC(F)F)cc1` was “inactive”.
Under `CCc1nnc(NS(=O)(=O)c2ccc(NC(=O)c3cccc(Cl)c3)cc2)s1` stands “inactive”; under `COc1ccc2cc(C(N)=O)c(=Nc3ccccc3)oc2c1`, “inactive”.
As for `CCc1ccc(OC(=O)Nc2ccccc2)cc1`, the molecule was classed as inactive.
The value for `Oc1nc(Nc2ccccc2)sc1/C=C1\C=Nc2ccccc21` was “inactive”; that for `Cc1nc2ccc(NC(=O)Cc3c(F)cccc3Cl)cc2s1` was “inactive”.
In the case of `Cc1noc(N)c1C(=O)Nc1ccc(C(C)(C)C)cc1`, the call was inactive.
Under `Clc1ccc(-n2nnc(-c3cccnc3Cl)n2)cn1` stands “inactive”; under `Cc1ccc(O)c(-n2nc3ccccc3n2)c1`, “inactive”.
The value for `CC(=O)NCCC1CCCCN1C(=O)c1cc(COc2cc(C)ccc2C)on1` (stereo unspecified) was “inactive”; that for `CC(=O)c1sc(NC(=O)c2ccccc2F)nc1-c1ccccc1` was “inactive”; that for `Cn1cccc1C(=O)N/N=C/c1c(Cl)cccc1Cl` was “inactive”.
In the case of `COc1ccc(-c2cn3nc(C)c(C)nc3n2)cc1OC`, the molecule was called inactive.
`C/C(=C\c1ccc(N)cc1)c1nc2ccccc2[nH]1`: the call was inactive.
On to `COc1ccc(-c2csc(N(C)C(=O)c3cccs3)n2)cc1`, for which the call was inactive.
Take `CCCCNC(=O)c1cc2ccccc2s1`: the call was inactive.
The value for `O=C(Nc1ccc(C(F)(F)F)cc1)c1ccccc1` was “inactive”.
The value for `C/C(=N\O)c1ccc(N2C(=O)C3CC=C(Cl)CC3C2=O)cc1` (stereo unspecified) was “inactive”.
Consider `COc1ccc2ccccc2c1/C=N/Nc1cccc(C(=O)O)c1`, for which the call was inactive.
Under `O=C(CCCc1ccccc1)c1ccccc1` stands “inactive”; under `Cc1cc(C(=O)Cn2nc(C(=O)O)c3ccccc3c2=O)c(C)n1CC(F)(F)F`, “inactive”; under `c1ccc2c(c1)CC/C2=N/Nc1nc2ccccc2[nH]1`, “inactive”.
Under `CC(C)(C)c1ccc(-c2noc(-c3ccno3)n2)cc1` stands “inactive”; under `CCCc1cc(C(=O)Nc2ccc(C(=O)OC)cc2)cs1`, “inactive”.
Take `O=C(Nc1ccc(NC(=O)c2ccccc2F)cc1)c1cccs1`: the result was inactive.
Under `O=C(NC1CCCCCC1)c1cc2c(=O)n3ccccc3nc2s1` stands “inactive”; under `Cn1cc(Br)c(C(=O)Nc2sc3c(c2C(N)=O)CCCC3)n1`, “inactive”; under `Cc1ccc(CNc2ccc3c(c2)ncn3C(C)C)cc1`, “inactive”.
As for `Cc1ccc(/C=N/Nc2ccc(Cl)nn2)cc1`, the outcome was inactive.
Under `O=C(N=C1N=C2C=CC=CN2Cc2ccccc21)c1ccc(S(=O)(=O)N2CCCC2)cc1` stands “inactive”.
